Source: PubChem BioAssay AID602350 (Broad Institute, 2012)
Potency and affinity values are given separately. Active and inactive are the calls of the source.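 How the source made its calls: active means absorbance falls by 30% or more versus neutral controls, with a potency fitted within twice the top valid dose; inconclusive means no clear call, values can overlap the other calls; inactive means change opposite to expected direction, plus the rest.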

molecular target: Protein disulfide-isomerase (Homo sapiens) (UniProt P07237); assay: inhibition of PDI-driven insulin aggregation – biochemical, turbidity, absorbance, cherry-picked samples, dose response (AID 602350); conditions: recombinant PDI insulin aggregation, absorbance 650 nm, 90 min; series mostly up to 19.5 µM
Sequence (P07237 whole entry, looked up): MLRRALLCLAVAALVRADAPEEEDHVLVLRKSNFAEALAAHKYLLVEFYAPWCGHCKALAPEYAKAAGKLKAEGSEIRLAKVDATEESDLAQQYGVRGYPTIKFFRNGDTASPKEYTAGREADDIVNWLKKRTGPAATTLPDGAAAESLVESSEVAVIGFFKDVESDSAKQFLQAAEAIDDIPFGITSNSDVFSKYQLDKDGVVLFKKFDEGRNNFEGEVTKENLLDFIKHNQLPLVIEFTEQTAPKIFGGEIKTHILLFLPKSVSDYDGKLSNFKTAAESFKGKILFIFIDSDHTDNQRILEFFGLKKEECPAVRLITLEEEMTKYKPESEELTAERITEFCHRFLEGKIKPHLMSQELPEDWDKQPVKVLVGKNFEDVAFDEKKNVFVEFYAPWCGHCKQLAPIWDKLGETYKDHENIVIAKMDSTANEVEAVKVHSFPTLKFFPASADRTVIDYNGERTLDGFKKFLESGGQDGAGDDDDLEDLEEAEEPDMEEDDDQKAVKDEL

outcome, inactive:
O=C(NCc1ccccc1CN1CCCC1)c1cc2ccccc2o1
CC(=O)NC(Cc1c[nH]c2ccccc12)C(=O)OCC(=O)N1CCN(S(=O)(=O)c2ccc(Cl)cc2)CC1 (centres undefined)
CCOC(=O)c1c(CN2CCN(C)CC2)n(-c2ccccc2)c2cc(Br)c(O)cc12
Cc1c(C(=O)N2CCOCC2)sc2ncn(CC(=O)N3CCC(C)CC3)c(=O)c12
CCOC(=O)c1c(CN2CCOCC2)n(-c2ccccc2)c2cc(Br)c(OC)cc12
COCC(=O)N(C)C1(c2nnnn2CCOC(=O)Nc2ccc(Cl)cc2)CCCC1
O=C(C[C@H]1C[C@H](C(=O)N2CCCCC2)[C@@]2(CCc3ccccc3)c3[nH]c4cc(-c5ccco5)ccc4c3CCN2C1=O)NCCC1=CCCCC1
C[C@]12CC[C@H]3C(=CCc4cc(O)ccc43)[C@@H]1CCC2=O
Cc1ccc(S(=O)(=O)N2CCC(C(=O)Nc3ccc(S(=O)(=O)N4CCCC4)cc3)CC2)cc1
COc1ccc(S(=O)(=O)NCC(c2ccc(F)cc2)N2CCOCC2)cc1Br (centres undefined)
CN1CCN(C(=O)CSc2nnc(COc3ccc(Cl)cc3)o2)CC1
CCCc1cc(=O)[nH]c(SCCOc2ccc(OCC)cc2)n1
CC1(C(=O)Nc2cccc3c2CCCC3)CCN1C(=O)c1cccc(F)c1 (centres undefined)
COc1ccc(Cl)cc1NC(=O)COC(=O)C1CC1
O=C(NCc1ccccc1)c1cc(C2CCCN(C(=O)C3CCCCC3)C2)on1 (centres undefined)
C=CCNc1ncnc2c1ncn2[C@H]1CN(Cc2cccc3ccccc23)C[C@@H](CO)O1
C[C@@H]1CN([C@@H](C)CO)C(=O)Cc2cc(NC(=O)Nc3ccccc3)ccc2O[C@@H]1CN(C)Cc1ccccc1
CC(C)Cn1c(N)c(C(=O)COC(=O)c2ccc(O)cc2)c(=O)n(C)c1=O
Cc1nnc(SCc2cc(=O)oc3cc(O)ccc23)n1Cc1ccccc1
O=C(OCc1ccc(-c2ccccc2)cc1)c1cccc(O)c1
Cc1ccc(C)c(N2CCN(S(=O)(=O)c3ccc4c(c3)OCCO4)CC2)c1
O=C(NCCN1CCOCC1)c1cccnc1SCc1ccccc1Cl
C[C@H]1CN([C@@H](C)CO)C(=O)Cc2cc(NC(=O)Nc3ccccc3)ccc2O[C@@H]1CN(C)Cc1ccccc1
Cn1cc(Cl)c(C(=O)OCC(=O)Nc2ccccc2)n1
COc1ccc(N(CC(=O)NCCSC2CCCCC2)S(=O)(=O)c2ccccc2)c(OC)c1
CCOC(=O)c1c(CN(CC)CC)n(C)c2cc(Br)c(O)cc12
CC(C)C[C@@H](CN1CCC[C@@H]1CN1C(=O)C(=O)NC[C@@H]1Cc1ccccc1)N1C[C@H](Cc2ccc(O)cc2)N(CCc2ccccc2)C(=O)C1=O
CCCNC(=O)c1cccc(COc2ccccc2OC)c1
C[C@H]1CN([C@@H](C)CO)C(=O)Cc2cc(NC(=O)Nc3ccccc3)ccc2O[C@H]1CN(C)Cc1ccccc1
CCOC(=O)c1c(-c2ccccc2)oc2cc(Br)c(O)cc12
Nc1ccc(C(=O)NN2C(=O)[C@H](Cl)C2c2ccc(Cl)cc2)cc1 (some centres undefined)
O=C(CN(CCc1ccccc1)C(=O)CNS(=O)(=O)c1ccccc1)NCC1CCCO1 (centres undefined)
Cc1ccc2c(=O)n3c(nc2c1)C(Cc1ccc(O)cc1)NC(=O)c1cccnc1-3 (centres undefined)
C[C@@H]1CN([C@@H](C)CO)C(=O)c2cccc(NS(C)(=O)=O)c2O[C@@H]1CN(C)Cc1ccc(Oc2ccccc2)cc1
O=C(Cn1nnc2ccccc21)OCC(=O)c1ccccc1
COc1cccc(/C=C2\CCCCC2=O)c1
Cc1cc(=O)c(C(=O)Nc2cccc(C(=O)NC3CC3)c2)nn1-c1ccccc1
O=C(NC(Cc1c[nH]c2ccccc12)C(=O)N/N=C/c1cccnc1)c1cccs1 (centres undefined)
O=C(COC(=O)c1ccccc1NC(=O)c1ccco1)NCCC1=CCCCC1
